This is an account of results in PMC12431657, “Discovery and mechanistic insights of dibenzoylmethane as a broad spectrum inhibitor of coronavirus” (PLOS Pathogens, 2025).

The structures appear in SMILES notation. Like-named read-outs stand apart in the source and are kept apart here. In all, about 3,300 compounds went through this assay and about 95 (3%) showed an effect of 50% or more. The full list was thinned out, with strong results kept by preference.

In the experiment the test system is HCoV-229E. More on the design: species or system Huh-7; HTS, protection from HCoV-229E induced cell death, luminescent cell viability (CellCounting-Lite 2.0), inhibition rate. Particulars: 24 h post infection, 1 h compound pre-incubation, 10 µM, inhibitor.

Take `O=c1cc(-c2ccccc2)oc2cc(O)cc(O)c12` [Chrysin]: the “229E Inhibition rate” value is 0%.

With `O=c1ccc2cc(O)ccc2o1` [6-Hydroxycoumarin], the “229E Inhibition rate” value was found to be 10.6%.

For the compound `COc1cc(-c2coc3cc(O)c(OC)c(O)c3c2=O)cc(O)c1OC` [Irigenin], the “229E Inhibition rate” value was 11.4%.

On to `CC1(C)CC[C@]2(C(=O)O[C@@H]3O[C@H](CO[C@@H]4O[C@H](CO)[C@@H](O)[C@H](O)[C@H]4O)[C@@H](O)[C@H](O)[C@H]3O)CC[C@]3(C)C(=CC[C@@H]4[C@@]5(C)CC[C@H](O[C@@H]6OC[C@H](O)[C@H](O)[C@H]6O)[C@@](C)(CO)[C@@H]5CC[C@]43C)[C@@H]2C1` [Asperosaponin VI], for which the “229E Inhibition rate” value is 56.6%.

For `C[C@@H]1O[C@@H](O[C@H]2[C@H](Oc3cc(O)c4c(=O)cc(-c5ccc(O)cc5)oc4c3)O[C@H](CO[C@@H]3O[C@H](CO)[C@@H](O)[C@H](O)[C@H]3O)[C@@H](O)[C@@H]2O)[C@H](O)[C@H](O)[C@H]1O` [Apigenin-7-O-(2G-rhamnosyl)gentiobioside], the “229E Inhibition rate” value is 22.2%.

For `O=C1/C(=C/c2ccc(O)c(O)c2)COc2cc(O)ccc21` [Sappanone A], the “229E Inhibition rate” value worked out at 15.6%.

Turning to `COc1cc([C@@H]2OC[C@@H]3[C@H]2CO[C@H]3c2cc(OC)c(O)c(OC)c2)cc(OC)c1O` [(-)-Syringaresinol], the “229E Inhibition rate” value is 16.7%.

Turning to `c1c2c(cc3c1OCO3)-c1cc3ccc4c(c3c[n+]1CC2)OCO4` [Coptisine (chloride)], where the note is “229E Inhibition rate, 24 h”, the “229E Inhibition rate” value is reported as 32%.

For the compound `O=C1c2c(O)cc(O)cc2O[C@H](c2ccc(O)cc2)[C@H]1O` [Dihydrokaempferol], the “229E Inhibition rate” value came out at 9.9%.

Take `O=C1C=CCO1` [2(5H)-Furanone]: the “229E Inhibition rate” value is listed as 8.7%.

For the compound `CC(=O)OC[C@H]1O[C@@H](O[C@@H]2[C@@H](O)[C@H](O[C@@H]3[C@H](O)C(C)(C)C[C@H]4C5=CC[C@@H]6[C@@]7(C)CC[C@H](O[C@@H]8O[C@H](C(=O)O)[C@@H](O)[C@H](O)[C@H]8O[C@@H]8O[C@H](CO)[C@H](O)[C@H](O)[C@H]8O[C@@H]8O[C@H](CO)[C@@H](O)[C@H](O)[C@H]8O)[C@](C)(CO)[C@@H]7CC[C@@]6(C)[C@]5(C)CC[C@@]34C)OC[C@@H]2O)[C@H](OC(C)=O)[C@@H](OC(C)=O)[C@@H]1OC(C)=O` [Soyasaponin Ab], the “229E Inhibition rate” value is on record as 46.7%.

As for `C[C@H](CC[C@@H](O)C(C)(C)O)[C@H]1CC[C@@]2(C)[C@@H]3CC=C4[C@@H](CC[C@H](O[C@@H]5O[C@H](CO[C@@H]6O[C@H](CO)[C@@H](O)[C@H](O)[C@H]6O)[C@@H](O)[C@H](O)[C@H]5O)C4(C)C)[C@]3(C)[C@H](O)C[C@]12C` [Mogroside II-A2], the “229E Inhibition rate” value amounted to 10%.

Regarding `C[C@H](CCC(=O)O)[C@H]1CC[C@H]2[C@@H]3C(=O)C[C@@H]4C[C@H](O)CC[C@]4(C)[C@H]3CC[C@]12C` [7-Ketolithocholic acid], the “229E Inhibition rate” value amounted to 20.5%.

Take `CC(C)(O)CCc1c(O)cc(O)c2c(=O)c(O)c(-c3ccc(O)cc3)oc12` [Noricaritin]: the “229E Inhibition rate” value is reported as 14.9%.

Regarding `CCC/C=C1\OC(=O)C2=C1CC[C@@H](O)[C@H]2O` [Senkyunolide H], the “229E Inhibition rate” value stood at 47.8%.

For `COc1c2ccoc2c(O)c2oc(=O)ccc12` [8-Hydroxybergapten], the “229E Inhibition rate” value is 7.9%.

For `CCC/C=C1\OC(=O)C2=C1CC[C@H]1[C@H]3C=C4C(=O)O/C(=C\CCC)[C@@]4(CC3)[C@@H]21` [Levistolide A], the “229E Inhibition rate” value stood at 60.4%.

`CC(C)=CCC/C(C)=C/C=O` [Citral]: the “229E Inhibition rate” value was found to be 47.4%.

With `C=C[C@](C)(O)CC[C@@H]1[C@@]2(C)CCCC(C)(C)[C@@H]2CC[C@@]1(C)O` [Sclareol], the “229E Inhibition rate” value is given as 19.3%.

As to `O=c1cc(-c2ccccc2)c2cc(O)c(O)cc2o1` [Nordalbergin], the “229E Inhibition rate” value came out at 17.6%.

Turning to `CCCCC[C@H](O)CC(=O)CCc1ccc(O)c(OC)c1` [[6]-Gingerol], the “229E Inhibition rate” value is listed as 52.8%.

Regarding `O=C(/C=C/c1ccc(O[C@@H]2O[C@H](CO)[C@@H](O)[C@H](O)[C@H]2O[C@@H]2OC[C@](O)(CO)[C@H]2O)cc1)c1ccc(O)cc1O` [Isoliquiritin apioside], the “229E Inhibition rate” value is recorded as 63.8%.

Take `O=c1cc(-c2ccccc2)c2c(O)cc(O)cc2o1` [LC3-mHTT-IN-AN2]: the “229E Inhibition rate” value turned out to be 50.8%.

Regarding `CC(C)=CCc1c2ccoc2c(O)c2oc(=O)ccc12` [Alloimperatorin], the “229E Inhibition rate” value worked out at 0%.

As to `C/C=C(/C)C(=O)O[C@H]1[C@@H](OC(=O)CC(C)C)c2c(ccc3ccc(=O)oc23)OC1(C)C` [Praeruptorin E], the “229E Inhibition rate” value is given as 43.4%.

In the case of `Oc1ccc(C2COc3cc(O)ccc3C2)cc1` (racemic) [(±)-Equol], the “229E Inhibition rate” value worked out at 11%.

`COc1cc(C(C)=O)ccc1O` [Apocynin]: the “229E Inhibition rate” value turned out to be 5.3%.

Turning to `Cc1ncc(CO)c(C(=O)O)c1O` [4-Pyridoxic acid], the “229E Inhibition rate” value is reported as 22.7%.

On to `C/C=C1\C(=O)C[C@H]2[C@@H]3CCC4=CC(=O)CC[C@]4(C)[C@H]3CC[C@]12C` [(Z)-Guggulsterone], for which the “229E Inhibition rate” value (229E Inhibition rate, 24 h) was found to be 6.7%.

As for `C[C@H]1CC[C@@]2(OC1)O[C@H]1C[C@H]3[C@@H]4CC=C5C[C@@H](O[C@@H]6O[C@H](CO)[C@@H](O)[C@H](O[C@@H]7OC[C@@H](O)[C@H](O)[C@H]7O)[C@H]6O[C@@H]6O[C@@H](C)[C@H](O)[C@@H](O)[C@H]6O)CC[C@]5(C)[C@H]4CC[C@]3(C)[C@H]1[C@@H]2C` [Liriope muscari baily saponins C], the “229E Inhibition rate” value is reported as 31%.

As for `COc1ccc(C(=O)O)cc1O` [Isovanillic acid], the “229E Inhibition rate” value was determined as 0%.

As to `CC1(C)CCC[C@]2(C)[C@H]3CCO[C@]3(C)CC[C@@H]12` [Ambroxide], the “229E Inhibition rate” value is 53.4%.

`c1cc2c(cc1[C@H]1OC[C@@H]3[C@H]1CO[C@H]3c1ccc3c(c1)OCO3)OCO2` [(-)-Asarinin]: the “229E Inhibition rate” value is recorded as 9.2%.
